# Shown are actives, neighbours in structure and some others; about 15% of the full set was active somewhere.
# Pf growth 96h – P. falciparum growth inhibition at 96 hours; P. falciparum luciferase reporter growth, 96 h; Potency, µM (doses to about 28.7 µM), hits mostly inhibitors; actives 6.9% (n = 320,000)
#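 Parasite growth measured via integrated firefly luciferase reporter in P. falciparum. Infected erythrocytes at 2% hematocrit, 0.05% parasitemia final were treated 96 hours at 37 C under 5% CO2, and luminescence was read.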
# Sm TGR inh – blocks Schistosoma mansoni thioredoxin glutathione reductase; AID 485364; purified TGR, DTNB reduction, TNB absorbance 405 nm; Potency, µM (top dose mostly 114 µM), usual class: inhibitors; actives 3% (n = 360,000); further: nearly all actives have a fitted effect of over 60% in size
#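 First, TGR (20 nM dispensed) and NADPH were mixed with compound. Second, a 15 min room-temperature incubation followed. Third, further NADPH and then DTNB were added to start the reaction. Finally, TNB absorbance was monitored kinetically.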
# HCMV inh – inhibitors of human cytomegalovirus; activity change, negative = inhibition, % at 57.5 µM; actives 4.5% (n = 410,000); HFF cells, HCMV-luciferase reporter, 72 h; stronger effect = lower value; in the data active means activity change below about -60%; inconclusive means no clear call, values can overlap the other calls; inactive means above about -39%
#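 Screen run at 2 compound doses on HFFs infected with reporter HCMV, MOI 1 PFU/cell. Luciferase activity from cell lysates at 72 h post infection gave inhibition relative to buffer-only and Salinomycin wells.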
# HCV inh – HCV inhibition | AID 651820 | Potency, µM (doses to about 41.8 µM), actives largely listed as inhibitors | actives 3.4% (n = 340,000) | Huh7.5.1 HCVcc-Cre infection, luciferase reporter, 44 h
#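 Cells seeded at 1,000/well and cultured 4 h, then compounds added followed by HCVcc-Cre virus (~0.5 moi). After 44 h further culture, luciferase substrate was added, plates held 15 min at room temperature, and luminescence read for 15 sec.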
# SARS PLP yeast – blocks SARS-CoV papain-like protease in a yeast assay. S. cerevisiae expressing SARS-CoV PLpro, growth rescue. Potency, µM (doses to about 32.9 µM), actives largely listed as activators. actives 0.19% (n = 330,000). AID 485353; calls by dose curve; further: nearly all actives have a fitted effect of over 55% in size
# Pf growth 48h – inhibits P. falciparum growth in the first generation, 48 h; actives 5.9% (n = 310,000); AID 504832; P. falciparum luciferase growth in erythrocytes, 48 h; Potency, µM (top dose mostly 28.7 µM), actives largely listed as inhibitors
#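 Erythrocytes infected with P. falciparum carrying an integrated firefly luciferase reporter (2% hematocrit, 0.1% parasitemia final) were exposed to compounds in RPMI 1640 with 0.5% Albumax at 37 C, 5% CO2. Growth inhibition was scored as reduced luminescence.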
# Numbers stand for hits; i = inactive; ? = inconclusive; nt = no result shown; ! = not confirmed by another sample; [ ] = remark or other dose. Unless noted, the call rests on the fitted dose curve; in most records, active means well fitted curve in the direction sought with a large enough effect; inconclusive means small, poorly fitted or top-dose-only effect, or another doubt; inactive means no such curve, though single readings can be large; an effect the other way counts as inactive or inconclusive.
SMILES,Pf growth 96h,Sm TGR inh,HCMV inh,HCV inh,SARS PLP yeast,Pf growth 48h
CCN(CC)CCCNC(=O)c1cc(Cl)c(NC(=O)C2=C(C)OCCS2)cc1OC,?,i,i,11µM,i,?
Cc1ccc(S(=O)(=O)N(C)C)cc1NC(=O)CCc1ccccc1,i,i,i,i,i,i
O=C(Oc1ccnc2cc(Cl)ccc12)N1CCCCCC1,?,i[11.4 µM],-100.6,?,i,nt
O=C(NC(=S)Nc1ccccc1N1CCOCC1)c1ccc(Br)cc1,i,i,-65.6,?,i,?
CC(C)(C)n1nnnc1C(c1ccccn1)N(Cc1ccccc1)Cc1ccc(Cl)cc1 (centres undefined),1.47µM,i,i,?,nt,11.7µM
Cc1cccc(OCCSCc2nc3ccccc3[nH]2)c1,?,i,i,6.3µM,i,?
CCOCCCNC(=S)N1CCCN(c2nc3cc(C)cc(C)c3cc2C#N)CC1,i,i,i,11µM,i,?
Cc1ccc(C2CC2C(=O)NNC(=S)Nc2cccc(Cl)c2)cc1 (centres undefined),?,i,i,i,14µM,i
CCN(Cc1ccccc1)C(=O)C(C)OC(=O)c1cc(S(=O)(=O)Nc2c(C)n(C)n(-c3ccccc3)c2=O)ccc1C (centres undefined),i,i,i,i,i,?
COc1ccc(C)cc1S(=O)(=O)NCc1cccs1,i,i,i,i,i,i
COCc1ccc(C(=O)NC2CCCc3c2cnn3-c2ccc(C)c(C)c2)o1 (centres undefined),?,i,-76.6,?,i,i
O=C(NCc1ccc2c(c1)CCN2C(=O)c1ccncc1)c1ccccc1Cl,nt,i,i,nt,nt,nt
Cc1ccc(S(=O)(=O)N(CC(=O)Nc2ccc3c(c2)OCO3)c2ccc(C)c(Cl)c2)cc1,nt,i,i,nt,nt,nt
O=C(COc1ccc(Br)cc1)NC(=S)Nc1ccccc1N1CCOCC1,?,i,i,nt,i,i
COc1ccc(NC(=O)CC2SC(=N)N(c3ccccc3)C2=O)c(OC)c1 (centres undefined),i,i,i,i,i,i
COC(=O)C1=C(C)N(Cc2ccccc2)C(=NCCc2ccccn2)N[C@H]1c1cccc(F)c1,8.3µM,i,i,i,?,12µM
O=c1[nH]c(-c2ccccc2)cn1C1CCN(Cc2ccc(-c3nc4ccc(Br)cc4nc3-c3ccccc3)cc2)CC1,nt,nt,i,nt,nt,nt
Cc1ccc(/C=C/C(=O)NCc2ccccn2)o1,i,18µM,i,i,i,i
Cc1c(C(=O)NCc2ccccc2Br)oc2c1-c1[nH]ncc1CC2,nt,i,i,nt,nt,nt
COc1cc(/C=C2\COC/C(=C\c3ccc(O)c(OC)c3)C2=O)ccc1O,?,50µM,-99,11µM,i,10µM
CC1=C(C(=O)Nc2ccccc2C(=O)NCCCOC(C)C)SCCO1,4.1µM,i,i,i,i,i
N=c1c(C(=O)NC2CCCCC2)cc2c(=O)n3ccccc3nc2n1Cc1ccc(F)cc1,?,i,i,i,i,2.1µM
Cc1ccccc1OCCn1cc(/C(N)=N/O)c2ccccc21,9.28µM,i,i,?,i,nt
CC(C)c1nc2sc3c(SCC(=O)NCc4ccco4)ncnc3c2c2c1CCC2,i,25µM,i,?,i,i
O=C(COc1coc(CN2CCN(c3ccccc3F)CC2)cc1=O)Nc1ccccc1,i,i,i,?,i,i
SMILES,Pf growth 96h,Sm TGR inh,HCMV inh,HCV inh,SARS PLP yeast,Pf growth 48h
CCC1CCCCN1C(=O)C(=O)c1cn(CC(=O)N(CC)CC)c2ccccc12 (centres undefined),10µM,i,i,i,i,i
O=C(NCc1ccccc1Cl)C1CCCN1C(=O)Nc1ccccc1 (centres undefined),i,i,i,i,i,i
CCc1nnc(NC(=O)CN2CCN(c3nc(-c4ccccc4)cs3)CC2)s1,9.28µM,i,?,i,i,10.4µM
O=C(C1=C[C@@H](C2CC2)C[C@@H](OCCCCO)O1)N1CCOCC1,i,56µM,i,i,i,i
CC1CCN(C(c2ccccc2)c2nnnn2C(C)(C)C)CC1 (centres undefined),i,i,i,i,i,?
CCn1c(SCC(=O)N(C(C)C)C(C)C)nnc1-c1cc2ccccc2cc1O,i,i,i,?,i,1.9µM
Cc1cccc(Cc2ncc(C(F)(F)F)cc2Cl)c1,i,i,i,i,i,i[0.00184 µM]
NC(CSCc1ccccc1Cl)C(=O)O (centres undefined),i,16µM,i,i,i,i
O=C1c2ccccc2C(=O)C1c1ccc(O)cc1,?,i,-61.4,?,i,i
Cc1ccc(NC(=O)N2CCCC2C(=O)NCc2ccccc2Cl)cc1 (centres undefined),2.62µM,i,i,i,i,i
CC1(C)OC(=O)C=C(CC2NS(=O)(=O)OC3CCCCC23)O1 (centres undefined),i,i,i,2.51µM,i,i
COC(=O)c1oc2ccccc2c1NC(=O)c1ccccc1O,i,nt,i,?,i,10µM
Fc1ccccc1Cc1noc(CN(Cc2ccccn2)CC2CCCO2)n1 (centres undefined),?,i,i,i,i,i
CCN(CC)S(=O)(=O)c1ccc(N2CCOCC2)c(NC(=O)c2ccccc2)c1,?,i,i,i,i,?
CCC(=O)Nc1nc2ccccc2n1Cc1ccccc1,?,i,-92,?,i,?
Cc1sc(N/N=C/c2cccnc2)nc1-c1ccccc1,?,?,-65,?,i,9.3µM
COc1ccccc1S(=O)(=O)N[C@@H]1CC[C@@H](CCn2cc(C3CC3)nn2)O[C@@H]1CO,nt,nt,i,nt,nt,nt
Cc1cc(C)c(C)c(OCCNCc2ccccc2)c1,11.7µM,i,i,?,i,i
COc1cccc(N2CCN(C(=O)/C=C/c3ccco3)CC2)c1,?,22µM,i,i,i,?
COc1ccc(C(C#N)=C2C=CC(=NO)C=C2)cc1,?,i,i,?,i,?
O=C1c2ccccc2C(=O)N1CCC(c1ccc(F)cc1)c1ccco1 (centres undefined),i,40µM,i,?,i,?
Cc1cc(C)cc(NC(=O)c2oc3ccccc3c2COc2ccccc2)c1,i,i,i,i,i,?
Cc1ccc(S(=O)(=O)NCC(=O)NCC(=O)N(C)Cc2ccc(Br)s2)cc1C,nt,nt,i,nt,nt,nt
